# Assay results reported in the supplement of paper PMC6555819.
# Tests used:
# Experiment in all cases: PBM binding z-score (relative to random genomic background probes); higher = stronger binding; sequences stand for … in GC…GCGATTGACAGCGTAGAATGAAGG
# [1] = tested on: FXR:RXRa (NR concentration 270 nM, RXRa partner concentration 90 nM)
# How it was run: (§1)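 On custom Agilent 4×180K arrays, double-stranded probes with 34-nt variable regions carried direct-repeat seeds, single-nucleotide variants, half-site ablations or random human genomic background. Ligand-free nuclear receptor dimers were applied for 1 h, and binding was read with antibodies against each partner (one per run). Binding z-scores come from regression-normalized fluorescence, with the random background probes as reference.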
# [2] = tested on: LXRa:RXRa (NR concentration 270 nM, RXRa partner concentration 90 nM)
# How it was run: as §1
# [3] = tested on: LXRa homodimer (NR concentration 270 nM)
# How it was run: as §1
# [4] = tested on: LXRb:RXRa (NR concentration 270 nM, RXRa partner concentration 90 nM)
# How it was run: as §1
# [5] = tested on: LXRb homodimer (NR concentration 270 nM)
# How it was run: as §1
# [6] = tested on: PPARa:RXRa (NR concentration 270 nM, RXRa partner concentration 90 nM)
# How it was run: as §1
# [7] = tested on: PPARg:RXRa (NR concentration 180 nM, RXRa partner concentration 90 nM)
# How it was run: as §1
# [8] = tested on: PPARg:RXRa 270nM:90nM, anti-RXR (NR concentration 270 nM, RXRa partner concentration 90 nM)
# How it was run: as §1
# [9] = tested on: PPARg:RXRa 30nM:10nM, anti-RXR (NR concentration 30 nM, RXRa partner concentration 10 nM)
# How it was run: as §1
# [10] = tested on: PPARg:RXRa 90nM:30nM, anti-RXR (NR concentration 90 nM, RXRa partner concentration 30 nM)
# How it was run: as §1
# [11] = tested on: PPARg:RXRa DBDmut IVT, anti-RXR (DBD mutation: RXRa K156A/R161A, NR concentration 270 nM, RXRa partner concentration 90 nM)
# How it was run: as §1
# [12] = tested on: PPARg:RXRa IVT, anti-PPARg (NR concentration 270 nM, RXRa partner concentration 90 nM)
# How it was run: as §1
# [13] = tested on: PPARg DBDmut:RXRa IVT, anti-PPARg (DBD mutation: PPARg1 K132A/R137A, NR concentration 270 nM, RXRa partner concentration 90 nM)
# How it was run: as §1
# [14] = tested on: PPARg DBDmut IVT, anti-PPARg (DBD mutation: PPARg1 K132A/R137A, NR concentration 270 nM)
# How it was run: as §1
# [15] = tested on: PPARg homodimer (NR concentration 180 nM)
# How it was run: as §1
# [16] = tested on: PXR:RXRa (NR concentration 270 nM, RXRa partner concentration 90 nM)
# How it was run: as §1
# [17] = tested on: PXR homodimer (NR concentration 270 nM)
# How it was run: as §1
# [18] = tested on: RARa:RXR (NR concentration 270 nM, RXRa partner concentration 90 nM)
# How it was run: as §1
# [19] = tested on: RARa homodimer (NR concentration 270 nM)
# How it was run: as §1
# [20] = tested on: RARb:RXRa (NR concentration 270 nM, RXRa partner concentration 90 nM)
# How it was run: as §1
Sequence,PBM binding z-score [1],PBM binding z-score [2],PBM binding z-score [3],PBM binding z-score [4],PBM binding z-score [5],PBM binding z-score [6],PBM binding z-score [7],PBM binding z-score [8],PBM binding z-score [9],PBM binding z-score [10],PBM binding z-score [11],PBM binding z-score [12],PBM binding z-score [13],PBM binding z-score [14],PBM binding z-score [15],PBM binding z-score [16],PBM binding z-score [17],PBM binding z-score [18],PBM binding z-score [19],PBM binding z-score [20]
TGAATTAGGTTATAAGATCAGGGAACGTTGCAAA,0.295,0.216,-0.00025,0.474,0.221,1.97,2.18,3.06,1.96,2.45,5.05,4.53,1.08,1.15,1.14,-0.000172,0.301,-0.0809,1.34,0.576
TCAGACAGGTGACGGTAACTCAGGTACGCAGTCG,-0.0449,0.58,-0.354,0.0924,-0.599,0.857,0.69,1.72,3.16,2.51,2.24,1.37,0.209,0.0566,0.126,0.109,-0.211,0.171,0.103,0.885
TATACATGGTCAAAGGCCAGAGTACGAATGTCGA,0.397,0.672,0.238,0.37,0.623,1.64,3.14,4.34,2.32,4.31,-0.282,1.86,1.66,0.812,0.786,0.255,0.252,0.943,0.241,1.6
TCTCGTAGATCAACAGGAGGTTAAGAAAGATCGA,0.345,1.09,-0.171,1,-0.667,1.13,-0.29,1.7,2.94,2.36,1.41,0.00538,0.397,-0.0394,0.0333,0.901,-0.13,1.21,0.12,0.48
ATCGAAAGGTCTACGAGGTGAGTATACACCGTTT,0.287,0.343,-0.515,0.353,-0.0521,1.03,0.797,0.573,0.114,0.523,-0.371,1.17,0.797,0.317,0.182,0.409,0.194,1.17,0.434,1.81
ATCTCTAGGTAAAAGCTCAGTGAATCCCGAGGAT,-0.219,-0.28,-0.281,-0.514,0.446,0.485,1.13,2.55,1.27,2.35,2.43,1.66,0.208,0.808,-0.0545,-0.626,-0.475,-0.548,0.418,-0.0301
ATACCAAGGTGATCGTGAGGTCGTGGATACTAAC,1.71,1.27,0.515,1.39,-0.127,2.17,0.846,0.784,-0.103,0.493,0.55,1.38,0.414,0.297,1.2,2.53,0.492,3.03,0.48,1.65
GCGACTGGGGCATCAGCAGGTTTCCATAACTTAA,-0.587,-0.452,-0.461,0.112,-0.629,0.353,0.32,0.386,-0.554,-0.228,3.74,2.62,-1.63,-0.793,0.145,-0.54,-0.0807,-0.096,-0.582,0.524
CAAACTAGGACACCGGAAGGTCAAAGTCCGCATG,3.19,3.23,3.38,3.19,0.695,4.46,4.72,4.54,1.9,3.7,6.39,6.49,2.4,2.63,2.78,3.89,1.68,4.36,1.36,3.59
CGAACGAGGGCATGAGTTGATAGGAAATGCCGAT,0.317,0.134,-0.459,-0.00432,-0.811,1.27,1.61,1.43,0.315,0.987,2.5,1.68,-1.02,-0.376,0.547,0.35,0.349,0.4,-0.46,1.88
CGAACTAGGTCATCCAGGACAGTGACTACATTGA,4.72,2.67,0.428,1.91,-0.136,4.84,7.74,6.43,3.94,6.21,8.16,8.47,4,0.771,3.18,1.88,1.13,2.32,0.438,3.95
CCGACTGGGGCAAAGGTTTCCATACTCAGTACGA,-0.478,-0.199,-0.443,0.175,-1.02,3.35,8.18,7.78,8.2,9.01,5.1,4.87,-0.186,-0.49,0.0767,-0.0306,-0.339,0.0342,-0.339,0.737
AGGATGAGGTTATACGTAGATCAGGGAAGAAAGT,2.42,1.94,0.445,2.03,0.715,2.62,1.16,1.11,0.501,0.724,0.241,0.698,1.41,0.577,1.34,1.6,1.47,1.71,1.01,1.77
GCTCCGAGGACAAGGTCAGAGCTTTGTCCGTAGA,1.79,1.33,-0.653,1.05,-1.37,2.23,0.168,1.15,-0.379,0.299,0.525,0.632,-1.51,-1.01,0.305,1.55,-0.543,1.76,-0.762,3.33
CAAACTAGGTCACGAAAGCTCAAAGTCGAATGAC,4.45,3.66,0.551,2.56,0.287,5.46,9.27,7.24,5.74,7.12,8.36,8.78,1.59,1.7,2.09,2.01,-0.0695,2.59,0.726,4.42
AATAAAGGGTCACTAGGCCAGAGTAGGTACGAAT,6.74,5.35,1.44,4.42,1.27,6.36,8.19,6.96,3.48,6.22,4.52,6.06,1.89,1.25,2.96,3.13,0.43,4.07,1.9,5.16
ACCGAAAGGTCGAAGGTGAGTATACCCACCCGAA,4.73,3.55,-0.00494,2.87,0.185,4.8,4.39,4.89,1.89,3.85,0.582,2.06,0.374,0.174,0.885,3.14,0.0236,4.6,0.157,3.84
CAAACTCGGTCAAAGGTCAAAGTCGAGCCAACCA,7.73,6.98,6.36,6.72,3.13,7.67,12.9,10.9,11.8,12.5,5.71,7.61,1.95,3.41,6.43,6.69,2.5,8.37,3.33,5.43
CCGACTAGGGCAGAAAGGTTACCATACCATCCGG,0.259,0.701,0.0905,0.925,-0.912,2.11,1.79,2.27,0.723,1.86,2.95,2.6,-0.185,-0.946,1.12,1.24,-0.00781,1.86,0.161,2.24
CCCAGCAGGCCAATCTGGGTCACTCAAGGCTTGA,0.369,1.43,-0.513,0.944,-1.13,3.19,1.76,2.13,-0.161,1.13,3.08,4.97,-0.484,-1.45,0.339,1.31,-0.346,1.46,-0.731,1.63
TAGCCGAGGTCAGATCGGGCCAGTATACGCTATA,5.46,4.26,0.00263,3.74,0.611,4.8,3.14,3.56,1.05,2.17,0.468,2.23,0.311,-0.734,1.19,4.38,-0.437,3.81,-0.0454,4.42
TTACCAAGGTGAAGGTGGTTGATCCCTCTGTAGA,0.468,0.457,-0.29,0.0076,-0.769,1.41,0.605,1.37,0.889,1.13,1.73,2.52,-0.348,-0.272,0.43,0.325,-0.346,0.45,-0.245,1.37
ACTTACGGGTCAACGAGATTATAGCACGCGTATA,6.86,4.16,0.415,3.82,1.09,5.71,5.29,5.21,2.2,4.07,3.56,4.11,1.69,2.1,2.79,3.31,0.376,4.37,1.47,4.23
CCTACTGGGCCACGAAATGTCATTGATTCAGTGA,-0.161,-0.0585,-0.34,-0.341,-0.393,0.653,1.58,1.24,-0.144,0.475,6.24,5.34,0.216,-0.527,0.759,-0.308,-0.533,0.0426,-0.591,0.57
CAAACTAGGTCACAGAGGTCAAGGTCCGTGCGTA,7.39,6.46,5.6,5.68,1.33,6.48,10.1,8.21,6.84,8.39,8.45,9.01,2.38,2.54,4.67,6.54,10,7.58,2.96,5.46
AGTCAAAGTACATCTAGGTAACGTAAGATATGCT,-0.254,-0.258,-0.145,-0.0982,-0.223,0.359,1.35,0.631,0.46,0.326,0.968,2.23,0.568,1.11,-0.552,-0.0859,0.334,-0.223,0.0853,0.801
CGAACGAGGGCATGAGTTGATAGTAAATGCCGAT,0.719,0.489,-0.433,0.273,-0.709,1.27,1.45,1.26,0.122,0.578,3.01,1.98,-0.123,0.201,-0.00807,0.636,0.316,0.644,-0.245,1.94
CAAACTAGGTCAAAGTCAAAGTCGGTTTGTGCCA,4.66,3.77,0.899,2.64,1.02,5.18,8.68,7.7,6.17,8.03,8.48,8.78,4.97,3.93,1.7,1.63,-0.171,2.61,0.68,4.01
GATACAGGGTCAGCTAGAGGCCAGAGTCTGGAAA,4.63,2.79,-0.316,2.18,-0.91,4.47,3.57,3.41,0.796,2.27,1.42,2.41,-0.329,-0.829,2.68,3.16,-0.43,4.74,0.22,4.16
